MITF TRPM1 HTS: increases MITF-driven TRPM1 promoter luciferase signal. SK-MEL-5 TRPM1-promoter luciferase, 24 h; % of positive control, neutral wells = 0. activation, % at 12.5 µM. 300,000 tested, 0.75% active;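 active = mean activation of at least 80% with every replicate also reaching 80%; inconclusive = mean reaches 80% but some replicate falls short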;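 note: 0% = neutral control wells and 100% = parthenolide positive control wells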
Wnt act: activators of Wnt/beta-catenin signaling; Wnt/beta-catenin reporter cell assay, activator, plate reader; activation, % at 9.35 µM; 300,000 tested, 1.2% active; AID 743398; in the data active = activation above about 30%, passing the limit was not always enough; inconclusive = no clear call, values can overlap the other calls;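 note: 0% = neutral control wells and 100% = positive control wells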
esBAF inh: SWI/SNF esBAF complex inhibition | AID 602393 | reporter increase, % at 12.5 µM | mouse ES cells, Bmi1-luciferase knock-in reporter, 24 h; 100% = twice the neutral-well signal | 350,000 tested, 2% active; in the data active = activation above about 40%; inconclusive = no clear call, values can overlap the other calls;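 note: 0% = median of the plate's neutral control wells and 100% = double that signal; a rise in the Bmi1 reporter signal indicates esBAF inhibition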
Statin myotox sup: suppression of simvastatin myotoxicity; rescue of ATP level, % at 7.49 µM; C2C12 myotubes + simvastatin, ATP luminescence, 48 h; scaled: DMSO 0, geranylgeraniol control 100; 330,000 tested, 0.78% active;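 active = mean ATP rescue above about 67%, or every replicate alone reaching that limit, limit read from the data, passing the limit was not always enough; inconclusive = no clear call, values can overlap the other calls; inactive = mean under the limit and some replicate under it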;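 note: myotubes were challenged with 10 µM simvastatin during compound exposure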
Rtt109 HAT inh: blocks Candida albicans Rtt109/Vps75 acetyltransferase activity | inhibition, % at 34.9 µM | AID 540336 | Q5AAJ8 | purified Rtt109/Vps75, ThioGlo CoA-SH fluorescence, 4 h | 330,000 tested, 0.16% active;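 active = inhibition of at least 50% in every replicate; inconclusive = best replicate reaches 50% inhibition but some replicates fall short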
Target sequence (Q5AAJ8 whole entry, looked up): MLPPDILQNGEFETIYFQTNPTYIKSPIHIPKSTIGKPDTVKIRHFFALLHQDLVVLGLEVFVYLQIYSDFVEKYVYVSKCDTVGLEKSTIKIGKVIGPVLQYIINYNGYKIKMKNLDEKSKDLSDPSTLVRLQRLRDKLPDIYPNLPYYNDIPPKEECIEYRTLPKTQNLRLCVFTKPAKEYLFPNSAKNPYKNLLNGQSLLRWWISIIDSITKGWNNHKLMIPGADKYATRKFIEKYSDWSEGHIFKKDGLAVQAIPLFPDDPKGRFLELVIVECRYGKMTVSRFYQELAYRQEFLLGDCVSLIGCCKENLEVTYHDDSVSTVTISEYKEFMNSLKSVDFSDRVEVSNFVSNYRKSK
Starred values were filed as active, the others as inactive; ? = inconclusive; · = no result given. Rows were chosen to be rich in hits. Some 3.1% of all compounds tested hit in one or more screens of this group.

SMILES	MITF TRPM1 HTS	Wnt act	esBAF inh	Statin myotox sup	Rtt109 HAT inh
Cc1sc2nc(CN3CCN(S(=O)(=O)c4cccc5nonc45)CC3)[nH]c(=O)c2c1C	-13	·	0	93*	0
CCc1c(O)nc(SC2CC(=O)N(c3ccccc3)C2=O)[nH]c1=O (stereo not given)	-7	-2	-14	106*	0
COc1ccc(CN(C)C[C@H]2OCCCC[C@@H](C)Oc3ccc(NC(=O)c4ccncc4)cc3C(=O)N([C@H](C)CO)C[C@H]2C)cc1	·	·	-5	·	·
CCn1cc(C(=O)Nc2ccccc2C(=O)OC)cn1	·	-2	2	-10	·
O=C(/C=C/Nc1cccc([N+](=O)[O-])c1)c1cccs1	·	·	73*	9	9
CS(=O)(=O)N(Cc1ccc(F)cc1)Cc1nc2ccccc2c(=O)[nH]1	5	·	-9	99*	-6
O=C(/C=C/c1ccc(O)cc1)c1ccccc1	69	38*	59*	10	5
N#Cc1cc(-c2ccccc2)nnc1Sc1ccc(Cl)cc1	8	·	17	113*	-1
O=C1C2C3c4ccccc4C(c4ccccc43)C2c2nc3ccccc3n21 (stereo not given)	-11	-2	-4	115*	4
CC(=O)c1ccc(OCc2cc(C(=O)N3CCCCCCC3)no2)cc1	11	7	16	-11	15
O=C(Nc1ccccc1Cl)c1ccn[nH]1	12	·	52*	-7	-5
Cc1nn(CC(=O)NCCc2ccccc2)c(=O)c2ccccc12	4	·	-5	137*	1
COc1ccc(NC(=O)N(C)C[C@@H]2Oc3c(NS(=O)(=O)c4ccc(OC)cc4)cccc3C(=O)N([C@H](C)CO)C[C@H]2C)cc1	·	·	1	-14	·
S=c1nc(COc2ccccc2)[nH]c2ccccc12	27	27	68*	-6	7
CN(C)C(=O)CSc1nc(-c2ccccc2)nc2c1CCCC2	-14	-1	-7	77*	5
COCC(=O)N(C)C[C@@H]1Oc2ncc(-c3ccccc3F)cc2C(=O)N([C@@H](C)CO)C[C@H]1C	·	·	-3	-2	·
CCOC(=O)N1CCN(C(=O)c2ccc3c(=O)n(CCc4ccccc4)c(=O)[nH]c3c2)CC1	3	-6	3	177*	-3
Cc1ccc(S(=O)(=O)N(CC(=O)NCc2ccncc2)Cc2ccccc2F)cc1	8	1	1	1	6
C[C@H]1CN([C@@H](C)CO)C(=O)CCCn2cc(nn2)CO[C@@H]1CN(C)Cc1cccc(C(=O)O)c1	·	·	-2	-22	·
COc1cccc(CNC(=O)C[C@@H]2C=C[C@H](NC(=O)C3CCOCC3)[C@@H](CO)O2)c1	·	·	0	7	·
CO[C@H](CN(C)S(=O)(=O)c1ccc(Cl)cc1)[C@@H](C)CN(Cc1ccccc1Cl)[C@@H](C)CO	·	·	-2	-28	·
O=C(Nc1ccccc1Cl)c1ccc2c(=O)n3c(nc2c1)CCC3	71	51*	16	-3	0
Clc1ccc(CN2CCN(/N=C/c3ccco3)CC2)cc1	8	-1	-8	5	3
CCCC(CCC(=O)Nc1ccn(-c2ccccc2)n1)C(=O)O (stereo not given)	0	3	·	·	2
CC(C)c1ccc(N2CCN(C(=O)c3ccccc3NC(=O)/C=C\C(=O)O)CC2)cc1	7	-2	-6	·	11
SMILES	MITF TRPM1 HTS	Wnt act	esBAF inh	Statin myotox sup	Rtt109 HAT inh
Cc1ccc(S(=O)(=O)N[C@@H]2CC[C@H](CCNC(=O)c3ccccc3F)O[C@H]2CO)cc1	·	·	-2	13	·
CC(NC(=O)Nc1ccccc1O)(C(F)(F)F)C(F)(F)F	·	-1	-4	91*	-4
Cc1ccc(O)c(NC(=O)c2cc(-c3ccccc3Cl)on2)c1	·	-3	52*	10	-4
COc1ccc(-c2cnc3c(c2)C(=O)N([C@H](C)CO)C[C@H](C)[C@H](CN(C)S(=O)(=O)c2ccc(OC)cc2)O3)cc1	·	·	·	31	·
CCOC(=O)c1c[nH]n(-c2ccc(C)cc2)c1=O	15	5	52*	-4	-2
O=C(CC1CCCCC1)NCc1ccccc1Cl	41	8	53*	12	-6
O=C(Nc1ccc2c(c1)CCC2)c1ccccc1F	34	30*	·	·	6
O=C(CCNC(=O)c1ccc(Br)cc1)NC1CCCCCC1	-3	-1	3	2	-12
[O-]/[N+](=C/c1ccc(F)cc1)c1ccccc1	·	3	20	-2	0
CC(=O)c1ccc(NC(=O)CSc2nnc(C3CC3)n2C)cc1	16	1	1	6	-12
CO[C@@H]1CN(C)C(=O)c2ccc(NC(C)=O)cc2OC[C@@H](C)N(C(=O)c2ccncc2)C[C@@H]1C	·	·	-1	0	·
C[C@H]1CN([C@@H](C)CO)S(=O)(=O)c2ccc(C3=CCCCC3)cc2O[C@@H]1CN(C)C(=O)Cc1ccncc1	·	·	3	-2	·
COc1ccc(NC(=O)c2cccc(NC(=O)c3ccccc3)c2)cc1	·	2	41*	1	·
Cc1cccc(COc2ccc(/C=N/NC(=O)c3nnn(-c4nonc4N)c3CN3CCCCC3)cc2)c1	19	4	?	10	-15
COc1ccc(NC(=O)CSc2ncc(-c3ccc(F)cc3)n2Cc2ccco2)cc1	3	2	-19	4	5
CCc1nc2ccc(C(=O)NCCc3ccco3)cc2nc1CC	87*	·	53*	-3	-6
COc1ccc(C(=O)C2CCN(C(=O)c3ccc(C)cc3)CC2)cc1	-26	-3	5	1	-9
CC(C)N=Cc1c(O)[nH]c2ccccc12	1	0	1	83*	2
CCc1ccc(C(=O)NC2CCCCC2)s1	96*	·	31	-8	-6
CCC(=O)N[C@@H]1CC[C@@H](CC(=O)NCc2ccc(OC)cc2)O[C@@H]1CO	·	·	-2	1	·
O=C(Nc1ccccc1O)c1ccc(NC(=O)C2CC2)cc1	49	68*	23	-42	1
O=C(C[C@H]1C[C@@H]2c3cc(NC(=O)NC4CCCC4)ccc3O[C@@H]2[C@H](CO)O1)NCc1ccc(Cl)cc1	·	·	0	0	·
CC1=C(C(=O)OC2CCCCCC2)C(c2ccc(C)o2)C2=C(CCCC2=O)N1 (stereo not given)	-8	-4	-5	3	·
COc1ccc(C(=O)Nc2ccc(Cl)cc2C(=O)NCc2ccco2)cc1OC	16	-5	-2	24	8
O=C(CN1CCOCC1)N[C@@H]1CC[C@@H](CCNS(=O)(=O)c2ccccc2F)O[C@H]1CO	·	·	2	-10	·
CCC1=[N+](CC(=O)c2ccc(C)cc2)CCn2c(C)ccc21	3	12	·	·	17
N#Cc1sc2nc3c(c(-c4ccco4)c2c1N)CCCC3	2	·	-13	98*	-14
Cc1ccc(S(=O)(=O)Nc2ccc3c(c2)CC(=O)N([C@@H](C)CO)C[C@H](C)[C@H](CN(C)Cc2ccc(Cl)c(Cl)c2)O3)cc1	·	·	0	12	·

Screening results: PubChem BioAssay, Broad Institute
